# Test results as given in PubChem BioAssay AID641 (Vanderbilt High Throughput Screening Facility, 2007).
# The campaign covered roughly 58,000 compounds. About 3,400 (5.9%) were called active. The entries come from a sample that favours actives as a whole. Values without a mark were called inactive.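 Rule for the calls: active = luminescence count or its row- and column-corrected plate score outside the 99.7% band of the plate's sample wells, on either side; inactive = the rest.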
# Target: D(1A) dopamine receptor (Homo sapiens) (UniProt P21728)
# Test: D1 CRE-luciferase signal change, two-sided – cell-based, HEK293 D1, dopamine EC30, D1 allosteric modulator project, primary screen (AID 641)
# Settings: dopamine EC30 potentiation, at 10 µM, actives deviate in either direction
# Sequence of D(1A) dopamine receptor (Homo sapiens) (P21728 whole entry, looked up): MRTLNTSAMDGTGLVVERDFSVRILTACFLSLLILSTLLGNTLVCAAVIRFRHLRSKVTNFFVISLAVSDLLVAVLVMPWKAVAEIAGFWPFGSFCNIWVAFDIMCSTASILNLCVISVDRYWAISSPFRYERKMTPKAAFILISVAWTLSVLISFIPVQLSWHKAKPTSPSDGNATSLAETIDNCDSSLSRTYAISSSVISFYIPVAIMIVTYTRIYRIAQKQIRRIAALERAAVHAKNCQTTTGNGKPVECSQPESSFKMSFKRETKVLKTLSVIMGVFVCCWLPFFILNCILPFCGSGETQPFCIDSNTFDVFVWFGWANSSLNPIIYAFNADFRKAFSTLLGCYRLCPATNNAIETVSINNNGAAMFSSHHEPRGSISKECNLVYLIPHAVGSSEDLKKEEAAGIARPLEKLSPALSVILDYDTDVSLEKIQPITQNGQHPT
row,Structure (SMILES),B-score
1,CSc1nnc(CNC(=O)c2ccccc2)n1-c1ccc(F)cc1,-0.759
2,CCSC1=C(C#N)C(=O)n2c1cc1c2CCCC1,-0.914
3,Cc1ccc(-c2noc(CSc3nnnn3-c3ccccc3)n2)cc1,0.0126
4,CCN(CC)C(=O)CSc1nnc(-c2cccc(OC)c2)o1,-0.393
5,CCCCCn1c(SCCC(C)C)nc2c1c(=O)[nH]c(=O)n2C,0.151
6,CCOC(=O)C1CCCN(C(=O)c2sc3nc(C)nc(N4CCOCC4)c3c2C)C1 (configuration not stated),-3.4 (active)
7,O=C(O)CCCC(=O)Nc1ccccc1-n1ccnc1,-0.0259
8,O=C(CSc1nc2ncccc2[nH]1)Nc1ccc2c(c1)OCCO2,0.287
9,CC(C)(C)c1nc(NCC2CCCO2)c2nnn(Cc3ccccc3)c2n1 (configuration not stated),0.157
10,CC1=CC(C)(C)N(C(=O)CSc2nccn2C)c2cc(C)ccc21,-0.925
11,Cc1cccc(NC(=O)c2ccc3ccccc3n2)n1,0.542
12,COc1ccc(-c2cc(C(F)(F)F)nc(S(C)(=O)=O)n2)cc1OC,6.58 (active)
13,COc1ccc(C(=O)n2nc(-c3ccc(Cl)cc3)nc2N)cc1OC,1.72
14,COC(=O)C1=CN(C)C=C(C(=O)OC)C1c1ccc(Cl)cc1Cl,0.625
15,CCOc1cc(NC(=O)c2ccco2)c(OCC)cc1NC(=O)COc1ccccc1,-0.0288
16,COC(=O)Cc1cc(=O)n(-c2nc3ccccc3s2)[nH]1,0.0542
17,N#Cc1nc(N)nc(N(c2ccccc2)c2ccccc2)n1,4.55 (active)
18,N/C(=N\c1nc2ccccc2o1)NC(=O)C(Cc1ccccc1)N1C(=O)c2ccccc2C1=O (configuration not stated),-0.0263
19,CCn1c(=N)c(C(=O)NCCCOC)cc2c(=O)n3cccc(C)c3nc21,-0.055
20,COc1ccccc1NC1=NC2(CCCC2)N=C(N)N1,-3.14 (active)
21,COc1ccc(NS(=O)(=O)c2ccc(NC(C)=O)cc2)cc1OC,-0.458

row,Structure (SMILES),B-score
1,C=CCn1c(N)c(S(=O)(=O)c2cccs2)c2nc3ccccc3nc21,-0.811
2,CCC/C(O)=C1\C(=O)CC(C)(C)CC1=Nc1ccccc1OC,0.24
3,CCc1nc(C)cn1S(=O)(=O)c1cc(OC)c(C)cc1C,-0.851
4,Fc1ccc(-c2nnc3sc(-c4ccc5c(c4)OCO5)nn23)cc1,0.575
5,FC(F)(F)c1cc(-c2ccco2)nc(N2CCOCC2)n1,17 (active)
6,Cc1ccc(C)c(NC(=O)CSc2nnc(Cc3cccn3C)n2-c2ccc(F)cc2)c1,-0.0122
7,CCn1c(SCC(=O)Nc2nc3ccc(OC)cc3s2)nnc1-c1ccoc1C,-0.00542
8,Cc1ccc2c(c1)NCC(C(=O)NC1CCC(C)CC1)O2 (configuration not stated),0.396
9,CCOC(=O)c1cc(-c2ccc(Cl)s2)nc2c1c(C)nn2C,0.665
10,CCOC(=O)C1=C(C)NC(C)=C(C(=O)OCC)C1c1ccccn1,-0.891
11,Cc1cccc(-n2ncc3c(N4CCc5ccccc54)ncnc32)c1,-0.748
12,CCc1ccccc1N(CC(=O)NCCSCc1ccco1)S(C)(=O)=O,0.0216
13,Cc1ccc(N(CC(O)CN2CCCC2)S(=O)(=O)c2ccccc2)cc1 (configuration not stated),0.09
14,COc1ccc(OC)c2c1sc(=NC(=O)CN1C(=O)CCC1=O)n2C,2.86
15,Cc1nc2sc(C(c3ccco3)N3CCC4(CC3)OCCO4)c(O)n2n1 (configuration not stated),-0.00625
16,COCC(C)N=CC1=C(O)CC(C)(C)CC1=O (configuration not stated),0.0482
17,Cc1cc(C)c2c(n1)nn1c(-n3ccnc3)cc(C)nc21,5.98 (active)
18,Cn1c(=O)c2c(nc(CN3CCOCC3)n2Cc2ccccc2)n(C)c1=O,-0.887
19,O/N=C(\c1ccc2c(c1)OCCO2)C1CCCCC1,8.96 (active)
20,Cc1noc(NS(=O)(=O)c2ccc(N3CC(O)=C(c4ccccc4)C3=N)cc2)c1C,0.215
21,COc1ccc(CCN(C)CCN2C(=O)c3ccccc3C2=O)cc1OC,0.821

row,Structure (SMILES),B-score
1,CCOc1cc(N2CCOCC2)c(OCC)cc1NC(=O)COc1cccc2cccnc12,-6.32 (active)
2,O=[n+]1c2c(n([O-])c3cc(Br)ccc31)CCC2,-0.651
3,COC(=O)c1nc(NC(=O)c2ccc(Cl)cc2)n[nH]1,-0.0452
4,COc1ccc(CCNC(=O)c2cc3sccc3n2C)cc1OC,4.1 (active)
5,CN(CCc1ccccn1)S(=O)(=O)c1ccc2c3c(cccc13)C(=O)N2,0.281
6,COc1ccc(-c2nnc(SCC(=O)NC3CCCCC3)o2)cc1OC,5.11 (active)
7,COc1ccc(Nc2cc(C)nc(-n3nc(C)cc3C)n2)cc1,7.36 (active)
8,COCCCNC(=O)c1c(F)c(F)c(F)c(F)c1F,-0.712
9,COC(=O)c1ccccc1NC(=O)C1CCN(S(=O)(=O)c2cc(OC)ccc2OC)CC1,16.9 (active)
10,CC(=O)Nc1ccc(-c2nn3c(C)nnc3s2)cc1C,0.141
11,O=c1c2ccccc2oc2nc3n(c(=O)c12)CCCS3,0.013
12,CCOC(=O)C1=C(O)CSC1=Nc1cccc(Cl)c1,7.94 (active)
13,O=C1CC(N2CCN(C(c3ccccc3)c3ccccc3)CC2)C(=O)N1 (configuration not stated),-0.246
14,COc1ccccc1CNC(=O)C1CCCN(S(=O)(=O)c2cccc3cccnc23)C1 (configuration not stated),-0.155
15,COc1ccccc1NC1=NC(c2ccc(Cl)cc2)N=C(N)N1 (configuration not stated),-3.3
16,CCCN1C(=O)C(NC(C)=O)c2cc(OC)ccc21 (configuration not stated),0.478
17,Cc1cc2cc(CNC(=O)c3ccc(S(=O)(=O)N4CCOCC4)cc3)ccc2[nH]1,0.133
18,CC(=O)Oc1ccc(C)cc1N1C(=O)c2ccc(C(=O)O)cc2C1=O,-0.324
19,CCNc1nc(NCC)nc(N(C)n2cnnc2)n1,6.74 (active)
20,COCCn1c(-c2ccc(OC)c(OC)c2)nc2ccccc21,1.2
